# According to the supplement of paper PMC9694430:
# Several values for one entry are separate records, joined by “and”; a condition that tells them apart may be missing. Equal values may be shown once. Where a name gives a salt, the structure may show the parent alone.
# Key:
# Experiment in all cases: thermal shift delta Tm vs DMSO control; higher = stronger stabilization (binding)
# Details in all cases: 12.5 µM; protein concentration 2 µM
# LOC_OS04G57630-cb004 = test system: LOC_OS04G57630-cb004
# In short: (§1)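 Rice kinase domain constructs were expressed in E. coli, purified, and tested by differential scanning fluorimetry with compound added in DMSO. Each well of a 96-well plate held 19.5 μl of 2 μM kinase in 100 mM potassium phosphate pH 7.5, 150 mM NaCl, 10% glycerol and 5 × SYPRO Orange, and fluorescence was read from 25°C to 95°C at 0.05°C/s. The melting temperature shift is the mean of triplicates, taken against protein with DMSO alone after Boltzmann fitting.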
# LOC_OS05G07850-cb002 = test system: LOC_OS05G07850-cb002
# In short: as §1
# LOC_OS05G16824-cb004 = test system: LOC_OS05G16824-cb004
# In short: as §1
# LOC_OS05G28520-cb001 = test system: LOC_OS05G28520-cb001
# In short: as §1
# LOC_OS05G30820-cb001 = test system: LOC_OS05G30820-cb001
# In short: as §1
# LOC_OS05G43570-cb004 = test system: LOC_OS05G43570-cb004
# In short: as §1
# LOC_OS06G16330-cb003 = test system: LOC_OS06G16330-cb003
# Chain of LOC_OS06G16330-cb003 (as listed by the source): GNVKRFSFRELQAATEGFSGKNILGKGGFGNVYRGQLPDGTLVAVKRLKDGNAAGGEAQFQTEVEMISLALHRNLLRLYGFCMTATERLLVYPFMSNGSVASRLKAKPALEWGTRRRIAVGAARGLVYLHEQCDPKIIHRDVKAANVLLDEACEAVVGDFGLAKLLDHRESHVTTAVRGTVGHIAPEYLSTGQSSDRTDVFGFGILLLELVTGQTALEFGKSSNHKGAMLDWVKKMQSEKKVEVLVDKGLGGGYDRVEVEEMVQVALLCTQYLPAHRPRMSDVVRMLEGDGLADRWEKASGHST
# In short: as §1
# LOC_OS06G22820-cb001 = test system: T1, LOC_OS06G22820-cb001
# T1 sequence (whole entry): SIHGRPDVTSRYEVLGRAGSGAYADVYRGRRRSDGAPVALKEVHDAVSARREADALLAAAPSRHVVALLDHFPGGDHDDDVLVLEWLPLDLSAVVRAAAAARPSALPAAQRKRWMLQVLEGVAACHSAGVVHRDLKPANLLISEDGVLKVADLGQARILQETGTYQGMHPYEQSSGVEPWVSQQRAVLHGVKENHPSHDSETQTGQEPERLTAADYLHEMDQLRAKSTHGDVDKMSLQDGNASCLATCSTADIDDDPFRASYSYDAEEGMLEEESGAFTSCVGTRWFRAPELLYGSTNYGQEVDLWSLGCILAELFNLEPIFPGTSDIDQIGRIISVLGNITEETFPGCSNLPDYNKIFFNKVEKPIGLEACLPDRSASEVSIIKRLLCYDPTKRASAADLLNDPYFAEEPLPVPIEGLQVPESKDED
# In short: as §1
# LOC_OS07G06570-cb004 = test system: LOC_OS07G06570-cb004
# In short: as §1
# LOC_OS07G07230-cb001 = test system: LOC_OS07G07230-cb001
# In short: as §1
Structure (SMILES),thermal shift delta Tm (LOC_OS04G57630-cb004),thermal shift delta Tm (LOC_OS05G07850-cb002),thermal shift delta Tm (LOC_OS05G16824-cb004),thermal shift delta Tm (LOC_OS05G28520-cb001),thermal shift delta Tm (LOC_OS05G30820-cb001),thermal shift delta Tm (LOC_OS05G43570-cb004),thermal shift delta Tm (LOC_OS06G16330-cb003),thermal shift delta Tm (LOC_OS06G22820-cb001),thermal shift delta Tm (LOC_OS07G06570-cb004),thermal shift delta Tm (LOC_OS07G07230-cb001)
CS(=O)(=O)c1ccc(-c2cnc(N)c(C(=O)Nc3ccccc3)n2)cc1,0.45 °C,8.7 °C,-1.5 °C,0.25 °C,0.57 °C,0.1 °C,2.51 °C,0.37 °C,0.82 °C,0.7 °C
COc1cccc(-c2cc(=O)c3ccccc3o2)c1N,-0.72 °C,0.19 °C,-2.84 °C,0.24 °C,0.41 °C,0.15 °C,-0.2 °C,0.44 °C,0.29 °C,0.35 °C
CCn1c(-c2nonc2N)nc2c(C#CC(C)(C)O)ncc(OC[C@H]3CCCNC3)c21,0.06 °C,0.29 °C,-1.28 °C,0.27 °C,0.49 °C,1.47 °C,-0.37 °C,0.88 °C,0.7 °C,0.32 °C
COc1ccc(Cl)c(Nc2nc3ccccc3nc2NS(=O)(=O)c2cccc(NC(=O)C(C)(C)N)c2)c1 [Pilaralisib (XL147)],2.01 °C,2.9 °C,2.11 °C,0.49 °C,0.75 °C,1.75 °C,1.96 °C,2.03 °C,0.12 °C,0.54 °C
CCn1c(=O)c(-c2ccc(-c3cncs3)cc2Cl)cc2cnc(Nc3ccc(N4CCN(C)CC4)cc3)nc21,0.31 °C,1.19 °C,0.07 °C,0.25 °C,0.51 °C,0.24 °C,-0.19 °C,0.67 °C,0.84 °C,0.19 °C
Cn1cc(-c2cnn3c(N)c(Br)c([C@@H]4CCCNC4)nc23)cn1,0.1 °C,6.22 °C,4.78 °C,0.02 °C,0.27 °C,0.29 °C,7.12 °C,0.34 °C,0.75 °C,0.55 °C
CCN(C)S(=O)(=O)Nc1ccc(F)c(C(=O)c2c[nH]c3ncc(-c4cnc(C5CC5)nc4)cc23)c1F,1.47 °C,6.9 °C,1.58 °C,1.1 °C,0.45 °C,0.13 °C,1.23 °C,0.65 °C,0.34 °C,1.77 °C
CCC(=O)Nc1cccc(Oc2nc(Nc3ccc(N4CCN(C)CC4)cc3OC)ncc2Cl)c1,0.17 °C,5.91 °C,-0.12 °C,0.72 °C,0.41 °C,0.44 °C,0.62 °C,0.4 °C,0.81 °C,0.4 °C
Oc1cc(O)cc(/C=C/c2ccc(O)c(O)c2)c1 [Piceatannol],0.71 °C,2.79 °C,-0.53 °C,1.37 °C,0.74 °C,0.72 °C,1.4 °C,0.94 °C,0.43 °C,0.27 °C
COc1cc(N2CCC(N(C)C)CC2)ccc1Nc1ncc(Cl)c(Nc2ccccc2P(C)(C)=O)n1,2.89 °C,15 °C,6.56 °C,0.2 °C,1.4 °C,0.32 °C,8.95 °C,0.49 °C,1.14 °C,0.35 °C
O=C(NC1CCNCC1)c1n[nH]cc1NC(=O)c1c(Cl)cccc1Cl,-0.08 °C and 0.55 °C,0.37 °C and 0.45 °C,-3.35 °C and -1.47 °C,0.1 °C and 0.64 °C,0.56 °C and 0.5 °C,0.07 °C and 0.69 °C,-0.07 °C and 0.05 °C,0.77 °C and 1.12 °C,0.44 °C and 0.91 °C,0.04 °C and 0.01 °C
C=CC(=O)N1CCN(CCCn2c(=O)c(-c3c(Cl)c(OC)cc(OC)c3Cl)cc3cnc(NC)nc32)CC1,0.34 °C,0.01 °C,3.63 °C,-0.19 °C,0.06 °C,0.18 °C,-0.29 °C,0.15 °C,0.73 °C,1.75 °C
"Cc1c(CN2CCN(C(=O)[C@H](C)O)CC2)sc2c(N3CCOCC3)nc(-c3cnc(N)nc3)nc12 [Apitolisib (GDC-0980, RG7422)]",0.67 °C,2.89 °C,1.9 °C,0.57 °C,0.58 °C,1.24 °C,0.88 °C,0.56 °C,0.61 °C,-0.1 °C
N#Cc1ccc2ncnc(NCCc3ccccc3)c2c1 [Senexin A],0.34 °C,4.61 °C,4.32 °C,0.11 °C,0.16 °C,0.23 °C,2.48 °C,0.4 °C,1.46 °C,0.54 °C
COc1cc(Nc2ncc(F)c(Nc3ccc4c(n3)NC(=O)C(C)(C)O4)n2)cc(OC)c1OC,1.55 °C,13.2 °C,12.2 °C,0.56 °C,1.19 °C,0.37 °C,12.2 °C,0.02 °C,0.43 °C,0.41 °C
CN1CC[C@H](c2c(O)cc(O)c3c(=O)cc(-c4ccccc4Cl)oc23)[C@H](O)C1 [Flavopiridol HCl],0.77 °C,4.9 °C,0.91 °C,0.55 °C,0.9 °C,0.71 °C,3.57 °C,1.71 °C,0.71 °C,0.03 °C
Cc1cc(Nc2cc(N3CCN(C)CC3)nc(/C=C/c3ccccc3)n2)n[nH]1,3.73 °C,11.7 °C,11.2 °C,7.06 °C,1.8 °C,0.82 °C,5.06 °C,0.17 °C,1.23 °C,0.9 °C
Nc1[nH]nc2nnc(-c3c(-c4ccccc4)nn4ccccc34)cc12,0.25 °C,2.77 °C,2.12 °C,0.56 °C,0.84 °C,0.89 °C,1.11 °C,0.39 °C,0.46 °C,0.64 °C
Cc1cc(C(=O)NOCCO)c(Nc2ccc(I)cc2F)n(C)c1=O,0.11 °C,0.04 °C,-9.58 °C,-0.17 °C,0.7 °C,0.18 °C,-0.11 °C,0.38 °C,1.15 °C,0.15 °C
